Where “and” joins values, the source holds several entries; their conditions need not be identical. Equal entries are not always repeated. Where two headings read alike, the source gives them in different places.
Columns and labels:
Conditions in all cases: concentration: 1 μM, replicates: in singlicate, n = 1
[1] = tested on: KIT-autoinhibited
[2] = tested on: KIT
[3] = tested on: LATS1
[4] = tested on: LATS2
[5] = tested on: LCK
[6] = tested on: LIMK1
[7] = tested on: LIMK2
[8] = tested on: T1, LKB1
T1 construct: gene STK11

[9] = tested on: T2, LOK
T2 construct: gene STK10

[10] = tested on: LRRK2
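Note: KINOMEscan kinase panel screen.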

Structure (SMILES)	%Inh [1] [%]	%Inh [2] [%]	%Inh [3] [%]	%Inh [4] [%]	%Inh [5] [%]	%Inh [6] [%]	%Inh [7] [%]	%Inh [8] [%]	%Inh [9] [%]	%Inh [10] [%]	%Inh ([2]; 1 µM)	%Inh ([3]; 1 µM)	%Inh ([4]; 1 µM)	%Inh ([6]; 1 µM)	%Inh ([8]; 1 µM)	%Inh ([9]; 1 µM)	%Inh ([1]; 1 µM)	%Inh ([5]; 1 µM)	%Inh ([7]; 1 µM)	%Inh ([10]; 1 µM)
c1ccc(-c2cc(-c3c[nH]nc3-c3ccccn3)ccn2)cc1 [GW576604]	0	9	0	0	0	0	0	17	0	0										
NCC(NC(=O)c1cc(-c2cn[nH]c2)c(-c2ccnc3[nH]ccc23)s1)c1ccccc1.O=C(O)C(F)(F)F.O=C(O)C(F)(F)F (stereo not drawn) [GSK1325775]	0	26	59	91.1	4	0	28	57	0	3										
CN1c2ccc(NCc3ccc(F)cc3)cc2-c2c(cnn2C)S1(=O)=O	0	24	0	0	4	0	0	23	0	0										
COc1ccc(Nc2nccc(N3CCC(NC(=O)Nc4cccc(C(C)=O)c4)C3)n2)cc1 (stereo not drawn) [GSK1379731]	0	49	0	0	0	1	0	5	0	2										
COc1cc2ncn(-c3cc(OCc4sccc4Cl)c(C(N)=O)s3)c2cc1OC [GSK448459]	0	31	47	0	34	4	0	0	99.1	0										
Cl.Nc1ncnc2occ(-c3ccc(NC(=O)Nc4cc(C(F)(F)F)ccc4F)cc3)c12 [SB-707548]	79	99.9	0	40	88	25	34	21	99.9	2										
CC(C)(C)n1cnc2c(N)ncnc21 [SKF-97359]	30	0	24	0	0	0	0	56	0	0										
COc1ccc(COc2cc(-n3cnc4ccccc43)sc2C(N)=O)cc1 [GSK1024304]	0	23	0	0	16	10	7	1	0	10										
COc1ccc(Nc2nccc(N3CCC(NC(=O)Nc4cc(C)ccc4C)C3)n2)cc1 (stereo not drawn) [GSK1379741]	0	25	0	0	0	0	0	0	0	0										
Fc1ccc(-c2ncn(CCCN3CCOCC3)c2-c2ccccn2)cc1 [SB-211742]	0	0	10	0	28	0	0	33	8	0										
O=c1cc(N2CCOCC2)nc2n(Cc3cccc4ccccc34)ccn12 [GSK2333389]	0	11	0	0	2	0	0	2	0	59										
Cc1ccc(C(=O)NCC(N)=O)cc1-n1c(C)cc(OCc2ccc(F)cc2F)c(Br)c1=O	0	6	13	0	25	16	0	0	26	0										
O=C(NCCCN1CCOCC1)c1cccc(Nc2nccc(Nc3ccc(Oc4ccccc4)cc3)n2)c1 [GW663929]	16	80	0	1	99.3	21	22	10	23	0										
COc1cc(Nc2nccc(N3CCC(NC(=O)c4cccc(NC(C)=O)c4)C3)n2)cc(OC)c1OC (stereo not drawn) [GSK1379754]	8	70	0	0	30	16	0	0	0	12										
Cc1c2ccc(N(C)c3ccnc(Nc4cccc(S(N)(=O)=O)c4)n3)cc2nn1Cc1ccccc1.Cl.Cl [GW787226]	86	99.9	6	0	90.7	89	73	48	98.4	0										
CCn1cnc2c(N)ncnc21 [GW345098]	7	20	0	21	5	26	27	26	25	0										
CN(C1=C(c2ccccc2)C(=O)NC1=O)c1ccccc1 [SB-334860]	0	16	0	14	20	15	20	5	1	0										

Structure (SMILES)	%Inh [1] [%]	%Inh [2] [%]	%Inh [3] [%]	%Inh [4] [%]	%Inh [5] [%]	%Inh [6] [%]	%Inh [7] [%]	%Inh [8] [%]	%Inh [9] [%]	%Inh [10] [%]	%Inh ([2]; 1 µM)	%Inh ([3]; 1 µM)	%Inh ([4]; 1 µM)	%Inh ([6]; 1 µM)	%Inh ([8]; 1 µM)	%Inh ([9]; 1 µM)	%Inh ([1]; 1 µM)	%Inh ([5]; 1 µM)	%Inh ([7]; 1 µM)	%Inh ([10]; 1 µM)
Cn1ccc2ncnc(Oc3ccc(NC(=O)Nc4ccncc4)c(Cl)c3)c21	0	74	0	0	0	0	0	13	14	0										
O=C(NCCNc1ccnc(Nc2ccc(F)cc2)n1)Nc1ccccc1F [GSK1379880]	0	48	0	0	15	0	0	0	0	0										
Nc1nc(-c2ccc3c(N)n[nH]c3c2)cc(N2CCCC2)n1 [GSK2227430]	0	12	0	5	0	0	3	1	0	0										
Cn1cc(-c2ccc3c(c2)CCN3C(=O)Cc2ccccc2Cl)c2c(N)ncnc21 [GSK2608885]	4	99.9	15	25	99.5	32	6	17	99.8	0										
Fc1ccc(-c2nn3c(OCC(F)(F)F)cccc3c2-c2ccncc2)cc1 [GW514784]	0	24	41	0	7	0	0	9	0	19										
CC(C)(CN)c1nc(-c2ccc(Cl)c(O)c2)c(-c2ccncc2)[nH]1.O=C(O)C(F)(F)F [SB-477794]	0				99.2		0			0	66% and 58%	7% and 39%	86% and 89%	0% and 2%	0% and 31%	99.1% and 98.2%				
CC(C)Oc1ccc2c(-c3ccnc(Nc4ccc(N5CCN(C)CC5)cc4)n3)cnn2n1 [GW696155]	43	91.1	0	43	92.6	85	100	73	0	27										
NS(=O)(=O)c1cccc(-c2ccc3ncc(N4CCOCC4)nc3c2)c1 [GSK1535721]	15	14	0	9	0	0	15	3	0	0										
Cc1nnc(-c2ccc(C)c(-c3ccc(C(=O)Nc4ccc(NS(C)(=O)=O)cc4)cc3)c2)o1 [GW702865]	0	58	0	1	17	0	0	26	6	0										
N#Cc1c(N2CCOCC2)sc(-c2ccn[nH]2)c1-c1ccc(Cl)cc1	1	25	22	15	13	6	0	25	5	0										
O=C1Cc2cc(Nc3nc(NCc4cccc(S(=O)(=O)C(F)(F)F)c4)ncc3C(F)(F)F)ccc2N1	0	16	11	0	0	1	9	0	1	11										
COCCNC(=O)c1ccc(-c2cc(C(=O)NC3CC3)cc(F)c2C)cc1 [GW868318]	24	26	10	0	4	16	3	49	20	62										
NCCNS(=O)(=O)c1ccc(-c2ccnc3[nH]ccc23)cc1 [GSK977617]						0					44% and 28%	75% and 70%	95.8% and 95.9%		0% and 2%	12% and 0%	0% and 21%	38% and 3%	6% and 12%	17% and 0%
COc1ccc(CNC(=O)NC2CCN(c3ccnc(Nc4ccc(OC)cc4)n3)C2)cc1 (stereo not drawn) [GSK1379727]	0	16	6	0	8	0	0	15	0	0										
NS(=O)(=O)CCc1cccc(Nc2nccc(-c3c(-c4cccc(NC(=O)c5c(F)cccc5F)c4)nn4ccccc34)n2)c1 [GSK336735]	13	100	7	7	99.6	67	9	1	99.4	0										
CCc1nc(-c2cccc(C)c2)c(-c2ccnc(NCc3ccccc3)c2)s1	0	26	21	0	0	0	0	0	19	3										

— PMC5540273 (PLoS ONE, 2017)
